Screen size: about 5,500 compounds; about 2,000 (36%) were called active. Inconclusive results (about 18%) are left out. Rule as the data show it: active = normalized growth mostly below about 0.91 (no sharp cut-off); inconclusive = no clear call, values can overlap the other calls; inactive = mostly above about 0.92. This is one part of the list.
Test: chemical genetic growth profiling, strain panel (AID 1159580);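 also: tested at 20 µM; growth read once vehicle control cultures reached saturation at 30 °C; 1 = growth at the plate median or of vehicle wells; lower values mean less growth of the strain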
Details: S. cerevisiae deletion strains, growth OD
[1] = locus YAR019C, strain CDC15, stronger effect = lower value
[2] = locus YBL105C, strain PKC1, stronger effect = lower value
[3] = locus YBR135W, strain CKS1, stronger effect = lower value
[4] = locus YBR136W, strain MEC1, stronger effect = lower value
[5] = locus YBR160W, strain CDC28, stronger effect = lower value
[6] = locus YDL017W, strain CDC7, stronger effect = lower value
[7] = locus YDL028C, strain MPS1, stronger effect = lower value
[8] = locus YDL101C, strain DUN1, stronger effect = lower value
[9] = locus YDL108W, strain KIN28, stronger effect = lower value
[10] = locus YDL132W, strain cdc53, stronger effect = lower value
[11] = locus YDL214C, strain PRR2, stronger effect = lower value
[12] = locus YDR052C, strain DBF4, stronger effect = lower value
[13] = locus YDR054C, strain cdc34, stronger effect = lower value
[14] = locus YDR226W, strain ADK1, stronger effect = lower value
[15] = locus YDR477W, strain SNF1, stronger effect = lower value
[16] = locus YER123W, strain YCK3, stronger effect = lower value
[17] = locus YER133W, strain GLC7, stronger effect = lower value
[18] = locus YFL009W, strain cdc4, stronger effect = lower value
[19] = locus YFL029C, strain CAK1, stronger effect = lower value
[20] = locus YFR003C, strain YPI1, stronger effect = lower value
[21] = locus YFR019W, strain FAB1, stronger effect = lower value
[22] = locus YFR028C, strain CDC14, stronger effect = lower value
[23] = locus YGR040W, strain KSS1, stronger effect = lower value
[24] = locus YGR052W, strain FMP48, stronger effect = lower value
[25] = locus YGR092W, strain DBF2, stronger effect = lower value
[26] = locus YHR030C, strain SLT2, stronger effect = lower value
[27] = locus YHR079C, strain IRE1, stronger effect = lower value
[28] = locus YHR082C, strain KSP1, stronger effect = lower value
[29] = locus YHR205W, strain SCH9, stronger effect = lower value
[30] = locus YIL147C, strain SLN1, stronger effect = lower value
[31] = locus YJL095W, strain BCK1, stronger effect = lower value
[32] = locus YJL128C, strain PBS2, stronger effect = lower value
[33] = locus YJL157C, strain FAR1, stronger effect = lower value
[34] = locus YJR016C, strain ILV3, stronger effect = lower value
[35] = locus YJR066W, strain TOR1 (second series), stronger effect = lower value
[36] = locus YJR066W, strain TOR1, stronger effect = lower value
[37] = locus YKL048C, strain ELM1, stronger effect = lower value
[38] = locus YKL067W, strain YNK1, stronger effect = lower value
[39] = locus YKL101W, strain HSL1, stronger effect = lower value
[40] = locus YKL193C, strain SDS22, stronger effect = lower value
[41] = locus YKL203C, strain TOR2, stronger effect = lower value
[42] = locus YLR113W, strain HOG1, stronger effect = lower value
[43] = locus YLR133W, strain CKI1, stronger effect = lower value
[44] = locus YLR403W, strain SFP1, stronger effect = lower value
[45] = locus YML070W, strain DAK1, stronger effect = lower value
[46] = locus YMR001C, strain CDC5, stronger effect = lower value
[47] = locus YMR205C, strain PFK2 (second series), stronger effect = lower value
[48] = locus YMR277W, strain FCP1, stronger effect = lower value
[49] = locus YNL006W, strain LST8, stronger effect = lower value
[50] = locus YNL020C, strain ARK1, stronger effect = lower value
[51] = locus YNL161W, strain CBK1, stronger effect = lower value
[52] = locus YNL183C, strain NPR1, stronger effect = lower value
[53] = locus YNL207W, strain RIO2, stronger effect = lower value
[54] = locus YNL222W, strain SSU72, stronger effect = lower value
[55] = locus YNL307C, strain MCK1 (second series), stronger effect = lower value
[56] = locus YOL078W, strain AVO1, stronger effect = lower value
[57] = locus YOL136C, strain PFK27, stronger effect = lower value
[58] = locus YOR061W, strain CKA2, stronger effect = lower value
[59] = locus YOR119C, strain RIO1, stronger effect = lower value
[60] = locus YOR231W, strain MKK1, stronger effect = lower value
[61] = locus YOR329C, strain SCD5, stronger effect = lower value
[62] = locus YPL031C, strain PHO85, stronger effect = lower value
[63] = locus YPL153C, strain RAD53, stronger effect = lower value
[64] = locus YPL204W, strain HRR25, stronger effect = lower value
[65] = locus YPL209C, strain IPL1, stronger effect = lower value
[66] = locus YPL256C, strain CLN2, stronger effect = lower value
[67] = locus YPR025C, strain CCL1, stronger effect = lower value
[68] = locus YPR106W, strain ISR1, stronger effect = lower value
[69] = locus YPR111W, strain DBF20, stronger effect = lower value
[70] = strain NNK1, stronger effect = lower value
[71] = strain TSCII, stronger effect = lower value

Measured: normalized growth

COc1c(Br)csc1C(=O)O/N=C(/N)c1cc(C(F)(F)F)cc(C(F)(F)F)c1
inactive: [1] 0.994 | [2] 0.981 | [3] 0.99 | [4] 0.988 | [5] 0.979 | [6] 0.985 | [7] 0.988 | [8] 0.954 | [9] 0.987 | [10] 0.989 | [11] 1.05 | [12] 0.99 | [13] 0.989 | [14] 0.986 | [15] 1.05 | [16] 0.999 | [17] 1.03 | [18] 0.995 | [19] 0.96 | [20] 0.988 | [21] 1 | [22] 0.987 | [23] 1.06 | [24] 1.1 | [25] 1 | [26] 1.1 | [27] 1.07 | [28] 1.14 | [29] 1.03 | [30] 0.993 | [31] 1.09 | [32] 0.956 | [33] 1.01 | [34] 0.979 | [35] 0.99 | [36] 1.15 | [37] 1.01 | [38] 1.01 | [39] 1.05 | [40] 0.987 | [41] 1.14 | [42] 1.02 | [43] 1.03 | [44] 1.05 | [45] 1.04 | [46] 0.989 | [47] 0.999 | [48] 0.99 | [49] 0.995 | [50] 1.03 | [51] 0.982 | [52] 1.03 | [53] 0.989 | [54] 0.985 | [55] 1.05 | [56] 0.986 | [57] 1.03 | [58] 0.97 | [59] 1.13 | [60] 1.03 | [61] 0.995 | [62] 1.06 | [63] 1.04 | [64] 1.07 | [65] 0.985 | [66] 1.01 | [67] 0.987 | [68] 0.967 | [69] 0.964 | [70] 1 | [71] 0.993

Cc1cc(/C(N)=N\OC(=O)C(C)(C)C)cc(/C(N)=N\OC(=O)C(C)(C)C)c1
active: [42] 0.858
inactive: [1] 0.977 | [2] 0.985 | [3] 0.992 | [4] 0.969 | [5] 0.98 | [6] 0.989 | [7] 0.949 | [8] 0.985 | [9] 0.983 | [10] 0.987 | [11] 0.968 | [12] 0.996 | [13] 0.985 | [14] 0.979 | [15] 0.991 | [16] 0.974 | [17] 0.977 | [18] 0.982 | [19] 0.986 | [20] 0.989 | [21] 0.979 | [22] 0.983 | [23] 0.979 | [24] 1.02 | [25] 1.02 | [26] 0.904 | [27] 1.02 | [28] 1.06 | [29] 0.974 | [30] 0.964 | [31] 0.992 | [32] 0.937 | [33] 1 | [34] 0.993 | [35] 0.962 | [36] 1 | [37] 0.987 | [38] 0.953 | [39] 0.954 | [40] 0.983 | [41] 1.08 | [43] 1 | [44] 0.997 | [45] 0.966 | [46] 0.969 | [47] 0.991 | [48] 0.972 | [49] 0.984 | [50] 0.989 | [51] 0.988 | [52] 1.03 | [53] 0.989 | [54] 0.979 | [55] 0.947 | [56] 0.992 | [57] 0.962 | [58] 1 | [59] 1.03 | [60] 1 | [61] 0.99 | [62] 0.997 | [63] 0.965 | [64] 0.969 | [65] 0.991 | [66] 0.922 | [67] 0.989 | [68] 0.978 | [69] 0.954 | [70] 0.982 | [71] 0.967

Cn1ncc(C(=O)O/N=C(/N)c2cc(C(F)(F)F)cc(C(F)(F)F)c2)c1-n1cccc1
inactive: locus YAL013W, strain DEP1, stronger effect = lower value 1.02 | locus YBR229C, strain ROT2, stronger effect = lower value 1.01 | [8] 1.01 | locus YDL134C, strain PPH21, stronger effect = lower value 1.02 | locus YDR150W, strain NUM1, stronger effect = lower value 0.963 | locus YEL061C, strain CIN8, stronger effect = lower value 0.999 | locus YGR078C, strain PAC10, stronger effect = lower value 1 | [26] 0.972 | locus YHR087W, strain rtc3, stronger effect = lower value 0.996 | locus YJR043C, strain POL32, stronger effect = lower value 0.999 | locus YJR075W, strain HOC1, stronger effect = lower value 0.972 | locus YKL190W, strain CNB1, stronger effect = lower value 1.01 | locus YLR039C, strain RIC1, stronger effect = lower value 0.958 | locus YLR058C, strain SHM2 (second series), stronger effect = lower value 1 | locus YLR085C, strain ARP6, stronger effect = lower value 0.984 | locus YLR262C, strain YPT6, stronger effect = lower value 1.03 | locus YML094W, strain GIM5, stronger effect = lower value 0.988 | locus YMR219W, strain ESC1, stronger effect = lower value 1 | locus YMR263W, strain SAP30, stronger effect = lower value 0.934 | locus YMR307W, strain GAS1, stronger effect = lower value 1.03 | locus YNL153C, strain GIM3, stronger effect = lower value 0.996 | locus YNL298W, strain CLA4 (second series), stronger effect = lower value 1.02 | locus YNL322C, strain KRE1, stronger effect = lower value 0.991 | locus YNR030W, strain Alg12, stronger effect = lower value 1.02 | locus YOL006C, strain TOP1, stronger effect = lower value 0.98 | locus YPL055C, strain LGE1, stronger effect = lower value 0.88 | locus YPL241C, strain CIN2, stronger effect = lower value 0.935 | locus YPR135W, strain CTF4, stronger effect = lower value 0.961
